From PubChem BioAssay
TSHR antagonist – blocks TSH signaling through the human TSH receptor; TSHR-expressing cells, TSH-stimulated cAMP HTRF, 2 h; active compounds read low; activity change, negative = inhibition, % at 11.5 µM; 330,000 compounds, 0.2% hits;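 active = activity change below a set negative limit, meaning inhibition stronger than a set level, cut at about -70% in these data; inconclusive = activity change between two set negative limits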
Target sequence (P16473 whole entry, looked up): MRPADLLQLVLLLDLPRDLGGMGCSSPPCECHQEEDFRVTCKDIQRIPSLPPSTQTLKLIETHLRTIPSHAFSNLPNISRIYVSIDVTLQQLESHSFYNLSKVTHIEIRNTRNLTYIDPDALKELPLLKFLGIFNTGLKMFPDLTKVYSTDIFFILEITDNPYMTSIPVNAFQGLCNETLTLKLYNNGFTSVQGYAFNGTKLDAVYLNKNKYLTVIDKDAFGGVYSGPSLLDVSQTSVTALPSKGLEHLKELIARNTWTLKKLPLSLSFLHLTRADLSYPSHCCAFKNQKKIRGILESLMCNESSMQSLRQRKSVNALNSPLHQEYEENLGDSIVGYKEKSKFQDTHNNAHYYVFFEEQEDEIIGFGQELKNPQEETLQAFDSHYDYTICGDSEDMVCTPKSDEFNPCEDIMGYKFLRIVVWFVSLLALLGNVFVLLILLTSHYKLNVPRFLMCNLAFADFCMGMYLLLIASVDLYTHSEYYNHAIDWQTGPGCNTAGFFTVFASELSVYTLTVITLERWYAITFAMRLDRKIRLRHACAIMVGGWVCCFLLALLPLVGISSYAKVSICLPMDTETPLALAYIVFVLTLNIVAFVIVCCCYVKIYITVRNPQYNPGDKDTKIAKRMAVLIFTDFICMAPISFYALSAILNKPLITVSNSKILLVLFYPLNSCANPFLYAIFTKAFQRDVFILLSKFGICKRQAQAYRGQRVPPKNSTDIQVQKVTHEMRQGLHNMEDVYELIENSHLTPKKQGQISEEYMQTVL
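Cell-based HTRF cAMP assay; TSHR cells + compound, TSH EC80 (4nM final), 2 h, 37 deg C. Lysis with anti-cAMP cryptate and cAMP-d2, 30 min RT, read 665/620 nm.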
ELG1 repair inh – ELG1-dependent DNA repair inhibition; 330,000 compounds, 2.3% hits; AID 504467; HEK293T ELG1-luciferase reporter, luminescence, 16 h; DNA damage induced by 5-fluorouridine; Potency, µM (series often up to 46.1 µM), inactives show at the top dose activity change, negative = inhibition, usual class: inhibitors; note: potency is the fitted concentration of half-maximal effect; nearly all actives have a fitted effect of over 55% in size
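Cells (2,000 per well) received 5-fluorouridine plus test compound or DMSO and were incubated 16 hr at 37 °C, 5% CO2. Luciferase activity was read by luminescence 30 min after ONE-Glo addition; signal suppression marked inhibition of damage-induced ELG1 function.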
VP16 counter – counter-screen for ROR gamma inhibitors: Gal4-VP16 reporter; Drosophila S2 Gal4-VP16 UAS-luciferase, luminescence, 20 h; Potency, µM (titrated, usually from 53.6 µM), for the others: top-dose activity, negative = inhibition, hits mostly inhibitors; 310,000 compounds, 3.5% hits;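 note: Gal4-VP16 expression switched on by copper sulfate through the metallothionein promoter; potency is the fitted concentration of half-maximal effect; nearly all actives have a fitted effect of over 50% in size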
RORgamma inh – blocks mouse ROR gamma transcriptional activity; P51450; Drosophila S2 Gal4-RORgamma UAS-luciferase reporter, 20 h; 310,000 compounds, 5.4% hits; Potency, µM (titrated, usually from 53.6 µM), for inactives: top-dose activity change, negative = inhibition, actives largely listed as inhibitors; note: potency is the fitted concentration of half-maximal effect; nearly all actives have a fitted effect of over 60% in size
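Luciferase reporter read in Schneider cells carrying Gal4-RORγ (mouse) and UAS-Photinus luciferase; cells given compound 1 h before 700 uM copper sulfate induction, then incubated 20 h at ambient temperature.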
B2AR arrestin – recruits beta-arrestin to the human beta2-adrenergic receptor | 330,000 compounds, 0.02% hits | beta-arrestin recruitment to beta2AR, cell-based reporter | P07550 | Potency, µM (highest dose often 46.1 µM), without a hit: at the highest dose activation, most hits filed as activators;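 note: potency is the fitted concentration of half-maximal effect; 0% = DMSO controls and full agonism = EC100 isoproterenol or metaproterenol; nearly all actives have a fitted effect of over 65% in size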
Starred values were filed as active, the others as inactive; ? = inconclusive; . = no result given; [ ] = dose if it differs, or a comment. The list is not random: actives were taken first. Their share in the collection is about 7.5%. Unless noted, calls come from the whole dose curve; as a rule, active = well fitted curve in the direction sought with a large enough effect; inconclusive = small, poorly fitted or top-dose-only effect, or another doubt; inactive = no such curve, though single readings can be large; an effect the other way counts as inactive or inconclusive. Unless noted, % is set by controls: 0 for no effect and ±100 for the full control effect.

SMILES	TSHR antagonist	ELG1 repair inh	VP16 counter	RORgamma inh	B2AR arrestin
Cc1ccc(C)c(C(=O)COC(=O)c2ccc(C)c(S(=O)(=O)N3CCOCC3)c2)c1	-16	?	.	.	0%
CC1=NN(C(N)=S)C(=O)C1N=Nc1ccccc1C (stereo not given)	-13	?	0.045µM*	0.1µM*	-1%
CC1CCCCC1Nc1ncnc2sccc12 (stereo not given)	-11	-10%	?	?	1%
CC(=O)Oc1cc(C)c(OC(C)=O)c2ccccc12	.	.	-17%	-1%[10 µM]	.
COc1ccc(OC)c(/C(O)=C/C(=O)C(=O)Nc2cc(C)ccc2OC)c1	0	-13%	11µM*	3.5µM*	0%
CCc1ccc(NC(=O)c2ccc(C3SCC(=O)N3CCc3ccccc3)cc2)cc1 (stereo not given)	-32	10µM*	1%	19%	0%
CC(=O)NCCc1ccc(C(=O)COC(=O)C2CCCCC2)cc1	14	?	.	.	-1%
O=C(Nc1nnc(-c2ccccc2)o1)c1nc2ccccc2s1	7	6%	-1%	-34%	0%
CC1=CCC2C(=O)N(C(C)c3ccccc3)C(=O)C2C1 (stereo not given)	-8	5%	4%	6%	0%
O=[N+]([O-])/C=C/c1cc2ccccc2[nH]1	8	-2%	?	10µM*	0%
O=C1/C(=C\c2cccs2)CCC/C1=C/c1cccs1	.	.	1%	4%	.
COc1cc(C(=O)OCC(=O)Nc2c(F)c(F)c(F)c(F)c2F)cc(OC)c1OC	16	26µM*	0%	1%	-1%
COc1ccccc1C(=O)/C=C/c1ccc(N2CCCCC2)c([N+](=O)[O-])c1	-38	?	6.3µM*	5.6µM*	0%
COc1ccc(OC)c(-n2nnnc2SCC(=O)Nc2ccc(C(=O)N3CCCCC3)cc2)c1	-11	23µM*	-17%	20%	-1%
COc1ccc(/C=N/NC(=O)c2cc(C)oc2C)cc1OCc1ccccc1	-13	?	?	10µM*	-1%
O=C(c1cc(-c2cccs2)on1)N1CCN(C(c2ccccc2)c2ccccc2)CC1	-2	-4%	-1%	10%	0%
O=C(/C=C/c1ccc(N2CCCCC2)c([N+](=O)[O-])c1)c1ccc(O)cc1	-24	?	?	11µM*	0%
CC(C)(C)CC(C)(C)c1ccc(O)c(-n2nc3ccccc3n2)c1	.	.	-5%	-8%	.
COc1ccc(C(=O)N/N=C/c2ccccc2OC(=O)c2ccccc2)cc1	-3	?	5µM*	3.5µM*	4%
Cc1ccc(Nc2nc(CSc3nnc(-c4cccnc4)n3-c3ccccc3F)cs2)cc1	2	?	-10%	4µM*	-1%
BrC(/C=C\c1ccccc1)=N/Nc1nc(N2CCOCC2)nc(N2CCOCC2)n1	-17	12µM*	-10%	-29%	1%
O=c1c2ccccc2[nH]c(=S)n1CCc1ccccc1	-6	?	3.2µM*	1.6µM*	7%
CCCCCCCC/C=C\CCCCCCCC(=O)N[C@@H](CO)Cc1ccc(O)cc1	.	.	?	2%	.
CCOc1ccc(S(=O)(=O)/N=C(/Nc2ccc(C)c(S(=O)(=O)N3CCOCC3)c2)c2ccccc2)cc1	.	?	.	.	-1%
CCN(CC)C(=O)Cn1cc(S(=O)(=O)CC(=O)NCCc2ccccc2)c2ccccc21	1	-14%	-3%	-1%	0%
SMILES	TSHR antagonist	ELG1 repair inh	VP16 counter	RORgamma inh	B2AR arrestin
CCc1ccc(NC(=S)N2CCCCCCC2)cc1	3	?	?	5.6µM*	0%
COC(=O)c1cccc(S(=O)(=O)N(Cc2ccco2)Cc2cc3cc(OC)ccc3[nH]c2=O)c1	-29	15µM*	-24%	4%	0%
CCCCN1CNC(=S)N(CCc2ccc(OCC)c(OCC)c2)C1	-4	-27%	14µM*	3.2µM*	0%
N/C(Cc1cccc2ccccc12)=N\OC(=O)c1ccccc1F	1	1%	0%	6%	0%
CCCCC(=O)Nc1ccc(C(=O)NNC(=S)NC(=O)c2ccccc2[N+](=O)[O-])cc1	10	10%	-3%	12%	0%
COc1ccc(C(=O)Nc2ccccc2C(=O)N/N=C/c2cccc3ccccc23)cc1	10	?	0.79µM*	1µM*	-1%
CCOC(=O)c1c(NC(=O)CCC(=O)O)sc2c1CCCCC2	-3	-7%	-7%	25%	-1%
COc1cccc(CN(Cc2ccco2)C(c2ccc(F)cc2)c2nnnn2C(C)(C)C)c1 (stereo not given)	-10	-7%	2.8µM*	-3%	0%
COc1cc(NS(C)(=O)=O)ccc1Cc1c2ccccc2nc2ccccc12	.	.	-14%	-17%	.
CN=C1C=CC(=C(c2ccc(N(C)C)cc2)c2ccc(N(C)C)cc2)C=C1	.	.	2.5µM*	?	.
Cc1ccc(OCC(=O)OCc2nc3scc(-c4ccccc4)c3c(=O)[nH]2)cc1C	-9	26%	.	.	0%
CC(C)(C)OC(=O)NCCOC(=O)c1[nH]cnc1C(=O)NCc1ccccc1	4	-7%	.	.	0%
CCCn1c(C)nc2c(NCCCN(CC)CC)nc(C)nc21	.	.	-11%	-8%	.
CC(=O)Nc1nnc(-c2c(-c3ccccc3Cl)noc2C)o1	0	-27%	18µM*	5µM*	0%
COc1ccc(C2CC(c3ccccc3)=NN2S(=O)(=O)c2ccccc2)cc1 (stereo not given)	9	?	4.5µM*	?	0%
Cc1ccc(-n2ncc3c(NNC(=O)c4cccs4)ncnc32)cc1	5	7%	10µM*	1.3µM*	-1%
CC(C)[C@H](NS(=O)(=O)c1ccccc1)C(=O)OCC(=O)NC1CCCCC1	11	-13%	.	.	0%
CCCN1CNC(=S)N(Cc2ccccc2)C1	-4	6%	7.1µM*	5.6µM*	2%
O=C(O)CNC(=S)N(Cc1ccccc1)Cc1cccs1	12	-5%	3%	17%	-1%
COC(=O)c1c(NC(=S)NN2CCOCC2)sc2c1CCCC2	-17	-17%	4µM*	1.3µM*	0%
COCCCN1CN(Cc2ccccc2)CNC1=S	2	1%	?	11µM*	0%
COc1ccc(NC(=O)NCCCCc2ccccc2)cc1	-20	13%	0%	2%	0%
O=S(=O)(O)CC(S)CS (stereo not given)	.	.	-5%	15%	.
CCc1cc(=O)oc2cc(OCC(=O)N3CCc4ccccc43)ccc12	-10	0%	6%	0%	0%
